Bioassay records deposited in PubChem by National Center for Advancing Translational Sciences (NCATS).
USP2a inh: USP2a (human) protease inhibition; USP2 core, Ub-CHOP2 coupled fluorogenic reporter, 485/531; AID 463254; actives 0.01% (n = 330,000); O75604; Potency, µM (titrated, usually from 38.3 µM), inactives show top-dose activity change, negative = inhibition, hits mostly inhibitors;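 note: plate controls were DMSO wells for no effect and full inhibition by NEM control for full effect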
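Deubiquitinase activity read as fluorescence (485/531 nm) after Ub-CHOP2 cleavage activates the enterokinase reporter on its substrate; USP2 core 10nM, Ub-CHOP2 and substrate 25nM each, 30min compound preincubation then 60min RT; data normalized to NEM, curves fitted.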
GALK inhibitor: blocks human galactokinase activity; Purified GALK, Kinase-Glo residual ATP luminescence; Potency, µM (series often up to 57.5 µM), without a hit: at the highest dose activity change, negative = inhibition, actives largely listed as inhibitors; actives 0.007% (n = 270,000); AID 1868; note: % is set by controls: 0 for no effect and ±100 for the full control effect
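ATP-depletion format; final 35 uM ATP, 100 uM D-galactose, 5 nM enzyme; pH 8.0 HEPES/Mg2+ buffer; 60 min RT; luminescence read 10 min after detection reagent.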
Eya2 phos inh: inhibitors of human Eya2 phosphatase activity. Potency, µM (titrated, usually from 76.9 µM), for inactives: at the highest dose activity, negative = inhibition, hits mostly inhibitors. actives 0.006% (n = 330,000). recombinant Eya2, OMFP fluorescence dephosphorylation (OMFP is methylfluorescein phosphate); note: % is set by controls: 0 for no effect and ±100 for the full control effect
Target sequence (O00167 whole entry, looked up): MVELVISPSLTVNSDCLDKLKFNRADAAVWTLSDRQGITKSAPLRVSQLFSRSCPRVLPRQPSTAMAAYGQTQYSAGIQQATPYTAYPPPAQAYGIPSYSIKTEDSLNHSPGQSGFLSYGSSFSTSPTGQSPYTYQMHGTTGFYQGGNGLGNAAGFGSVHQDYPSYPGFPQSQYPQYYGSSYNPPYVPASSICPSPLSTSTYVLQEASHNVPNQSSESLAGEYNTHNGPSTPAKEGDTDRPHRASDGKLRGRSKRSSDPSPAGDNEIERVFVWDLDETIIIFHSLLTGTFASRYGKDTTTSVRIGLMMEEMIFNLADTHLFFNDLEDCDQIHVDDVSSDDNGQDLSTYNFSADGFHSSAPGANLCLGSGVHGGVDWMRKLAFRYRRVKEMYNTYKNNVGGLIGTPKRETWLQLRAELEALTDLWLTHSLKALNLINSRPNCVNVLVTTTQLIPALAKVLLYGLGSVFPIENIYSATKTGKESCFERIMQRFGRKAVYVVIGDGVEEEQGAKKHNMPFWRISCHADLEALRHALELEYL
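Eya2 protein (added as 0.2 uM solution) was preincubated with compound for 10 min at ambient temperature in 50 mM HEPES pH 7.5, 50 mM NaCl, 5 uM MgCl2, 0.05% BSA, 1 mM DTT. OMFP (added at 50 uM) then reacted 10 min; fluorescence read at 485/525 nm.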
ClpP mod: qHTS Assay for Activators of ClpP | ATP-dependent Clp protease proteolytic subunit (Bacillus subtilis (strain 168)), P80244 | purified B. subtilis ClpP, FRET peptide cleavage, 20 min | Potency, µM (highest dose often 57.5 µM), without a hit: top-dose activity change, negative = active | actives 1.9% (n = 340,000); active = well fitted falling curve with a large enough effect; inconclusive = small, poorly fitted or top-dose-only effect; inactive = no such curve, though single readings can be large or run the other way; note: the source files actives as falling curves though it sought activators and does not explain the sign; nearly all actives have a fitted effect of over 65% in size
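Buffer: 100 mM Tris/HCl pH8, 100 mM KCl, 0.05% low protease BSA, 2.5% glycerol, 0.01% Tween-20. ClpP 10 microg/mL final; 20 min RT; delta FRET normalized to ADEP and DMSO controls.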
ClpP validation: Bacillus subtilis ClpP inhibition, validated hit; shares compounds with ClpP mod; purified B. subtilis ClpP, FRET-FV substrate cleavage, 20 min; Potency, µM (doses to about 57.5 µM), for the others: top-dose activity change, negative = inhibition, actives largely listed as inhibitors; actives 40% (n = 470); AID 743245; note: % is set by controls: 0 for no effect and ±100 for the full control effect; nearly all actives have a fitted effect of over 70% in size
Starred values were filed as active, the others as inactive; i = inactive; u = inconclusive; x = not tested or not shown. The full list was thinned out, with hits kept by preference. Unless noted, calls come from the whole dose curve; as a rule, active = well fitted curve in the direction sought with a large enough effect; inconclusive = small, poorly fitted or top-dose-only effect, or another doubt; inactive = no such curve, though single readings can be large; an effect the other way counts as inactive or inconclusive. Potency is the fitted concentration of half-maximal effect.

SMILES	USP2a inh	GALK inhibitor	Eya2 phos inh	ClpP mod	ClpP validation
Cc1cccc(NC(=O)C[n+]2cccc(C)c2)c1	3%	-1%	-2%	1%	x
CN(C(=O)Cn1c(Cl)nc2c1c(=O)n(C)c(=O)n2C)C1CCS(=O)(=O)C1 (stereo not given)	2%	x	6%	-2%	x
CCc1ccc(CNC(=O)c2cnc3sc(N4CCOCC4)nn3c2=O)cc1	x	x	x	3.2µM*	-1%
CCCn1c(=O)c2c(C(F)(F)F)cc(-c3ccco3)nc2n(CCC)c1=O	-2%	-2%	-12%	1.8µM*	6.9µM*
CCN(CC(=O)Nc1c(F)cccc1F)C(=O)c1ccc(C2SCCS2)cc1	-1%	x	-7%	74%	0%
Cc1ccc(C(=O)Nc2ccccc2)cc1S(=O)(=O)Nc1ccc(Br)cc1	x	x	x	-5%	x
N#Cc1ccc(OCC(=O)OCC(=O)c2ccccc2)cc1	1%	x	0%	-3%	x
CC(C)[C@H](NC(=O)c1ccc(F)cc1)C(=O)N(C)Cc1cccs1	-2%	x	3%	0%	x
CCOc1ccccc1CNC(=O)c1cnc2sc(N3CCOCC3)nn2c1=O	x	x	x	2.8µM*	0%
Cc1ccccc1NC(=O)c1cc2sccc2n1Cc1ccc(F)cc1	x	x	x	150%	u
Cn1c(=O)c2c(nc(N/N=C/c3cccs3)n2Cc2ccccc2)n(C)c1=O	-1%	-5%	-7%	-1%	x
Cc1cc(C(=O)Nc2cccnc2)cs1	2%	3%	3%	-1%	x
CCCC(C)C(=O)Nc1ccc2c(c1)OCCO2 (stereo not given)	-1%	-1%	14%	3.5µM*	0%
Cn1c(NCCN2CCOCC2)nc2c1c(=O)n(Cc1cccc(Cl)c1)c(=O)n2C	5%	-2%	-6%	3.2µM*	0%
CCc1ccc(NC(=O)c2c(Cl)nc(C)c(Cl)c2C)cc1	5%	2%	-1%	43%	0%
COc1ccc(-c2cc(C(F)(F)F)nc(-n3cc(Cl)cn3)n2)cc1	5%	1%	-4%	4µM*	22µM*
C=CCN1C(=O)/C(=C/c2ccc(N(C)C)cc2)S/C1=N\c1nnc(CC)s1	13%	-2%	38%	x	x
C[C@H]1COc2c(N3CCN(C)CC3)c(F)cc3c(=O)c(C(=O)O)cn1c23	0%	-2%	5%	5%	x
COc1ccc2c(c1)[nH]c1c(=O)n(Cc3ccco3)cnc12	3%	-2%	-11%	0%	x
CCOC(=O)Cc1c(C)nc2cc(-c3ccc(C(C)(C)C)cc3)nn2c1C	x	x	x	4%	x
CCCCN(C)C(=O)CNC(=O)c1nn(-c2ccc(OC)cc2OC)c(=O)c2ccccc12	5%	2%	6%	-2%	x
O=C(c1ccc(S(=O)(=O)N2CCCC2)cc1)N1CCC(CN2C(=O)c3cccc4cccc(c34)C2=O)CC1	-2%	-4%	4%	x	x
Cc1ccc(-n2cnc(=O)c3cccnc32)cc1	2%	x	8%	0%	x
COc1ccc(OC)c(NC(=O)c2cc3c(Cl)nc4ccccc4c3s2)c1	1%	1%	1%	54%	-26%
Cc1ccc2oc(-c3cccc(NC(=O)c4cccc5c(Cl)cccc45)c3)nc2c1	x	x	x	-19%	x
SMILES	USP2a inh	GALK inhibitor	Eya2 phos inh	ClpP mod	ClpP validation
O=C(Nc1cccc(-c2nc3ccccc3o2)c1)c1ccc(-c2ccc(Br)cc2)o1	x	x	x	4µM*	11%
Cc1cccc(NS(=O)(=O)c2cccc(C(=O)NCC(c3ccco3)N3CCCCC3)c2)c1 (stereo not given)	-5%	x	-3%	3.2µM*	-2%
Cc1ccc(CNC(=O)c2ccc(N3CCC4(CC3)CC(c3ccccc3)=NO4)c(NC(=O)c3ccccc3)c2)cc1	0%	x	-17%	u	x
O=c1oc2cc(OCc3ccc(F)cc3F)ccc2cc1-c1ccccn1	3%	1%	-31%	3.2µM*	9.7µM*
CC(C)(C)C(=O)CC(=O)Nc1ccc(Cl)c(N)c1	-2%	3%	-2%	-3%	x
Cc1oc(-c2ccccc2)nc1Cn1cccc1C1=NC(c2ccccc2)CO1 (stereo not given)	4%	-1%	11%	u	x
COc1ccc(NC(=O)C2CCCN(S(=O)(=O)c3ccc(Cl)cc3)C2)cc1 (stereo not given)	x	x	x	1%	x
c1cncc(C2Nc3ccccc3-c3nc4ccccc4n32)c1 (stereo not given)	1%	-2%	-7%	3.2µM*	27µM*
Cc1ccc(/C=C/c2nc3ccccc3n2S(=O)(=O)c2cccc(Cl)c2)cc1	x	x	x	10µM*	u
CCCNC(=O)c1cnc2sc(N3CCCCCC3)nn2c1=O	x	x	x	3.2µM*	1%
COc1cc(NC(=O)CCS(=O)(=O)c2nc(-c3cccs3)cc(C(F)(F)F)n2)cc(OC)c1OC	0%	x	2%	44%	23%
Fc1ccc(CNc2cnccn2)cc1	-1%	1%	-9%	3.2µM*	22µM*
CNC(=O)c1ccc(-c2ccccc2)s1	2%	0%	0%	3.5µM*	27µM*
COc1ccccc1CNC(=O)c1ccc(Nc2nc3ccccc3n3nnnc23)cc1	x	x	x	i	15µM*
Cc1noc(C)c1COC(=O)c1cccc(S(=O)(=O)N2c3ccccc3CC2C)c1 (stereo not given)	4%	-2%	-1%	-1%	x
Cc1cc(C)cc(N(CC(=O)Nc2ccccc2-c2ccccc2)S(=O)(=O)c2ccccc2)c1	1%	-2%	10%	-2%	x
COc1ccccc1NC(=O)c1sc2ncn(Cc3ccccc3C)c(=O)c2c1C	0%	-2%	8%	163%	u
CCOc1cc(C2Nc3ccccc3C(=O)N2c2ccccc2)c(Br)cc1OCC(=O)O (stereo not given)	3%	x	-1%	u	x
O=C(Nc1ccc(-c2cn3ccccc3n2)cc1)c1ccc(Cl)cc1	0%	x	4%	76%	-14%
CCOc1ccccc1CNC(=O)c1cnc2sc(N3CCCCCC3)nn2c1=O	x	x	x	3.2µM*	-5%
CCOC(=O)N1CCN(S(=O)(=O)c2ccc(C(=O)Nc3nc4ccccc4s3)cc2)CC1	1%	-2%	29%	116%	u
O=C(Nc1cccc(Br)c1)/C(=C\c1cccnc1)NC(=O)c1ccco1	0%	0%	-13%	-8%	x
O=C(c1ccccc1)N(Cc1nc2ccccc2c(=O)[nH]1)C1CCCC1	-1%	0%	-2%	x	x
COc1ccc(Cl)cc1S(=O)(=O)NCc1nc2nc(C)cc(C)n2n1	0%	x	8%	-4%	x
CN(C)CCOC1c2ccccc2CCc2ccc3ccccc3c21 (stereo not given)	x	x	x	45%	0%
CCOc1ccccc1NC(=O)c1cc2ccccc2o1	x	x	x	53%	-14%
COc1ccc(S(=O)(=O)N2CCC(CN3C(=O)c4cccc5cccc(c45)C3=O)CC2)cc1	-4%	0%	-2%	10µM*	24µM*
COc1ccc(OC)c2c(C)cc(N3CCN(C(=O)c4ccc(C)cc4)CC3)nc12	2%	7%	-4%	x	x
